Records with an inconclusive call do not appear. Where a call stands in place of a potency, no number is given. Activity calls are given as the source filed them. Unless noted, calls follow the shape of the dose curve; as a rule, active = well fitted curve in the direction sought with a large enough effect; inconclusive = small, poorly fitted or top-dose-only effect, or another doubt; inactive = no such curve, though single readings can be large; an effect the other way counts as inactive or inconclusive.
How the values were obtained:
[1] = molecular target: Glucocorticoid receptor (Homo sapiens) (UniProt P04150); experiment: GR-GFP Redistribution (AID 450;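 active = compounds whose dose series gives a full or clear partial fitted curve of increased nuclear translocation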; also: potency is read from the fitted curve at half-maximal effect); settings: U2OS GR-GFP nuclear translocation, laser cytometry, 2 h
Glucocorticoid receptor (Homo sapiens), sequence (P04150 whole entry, looked up, the tested form may be a part): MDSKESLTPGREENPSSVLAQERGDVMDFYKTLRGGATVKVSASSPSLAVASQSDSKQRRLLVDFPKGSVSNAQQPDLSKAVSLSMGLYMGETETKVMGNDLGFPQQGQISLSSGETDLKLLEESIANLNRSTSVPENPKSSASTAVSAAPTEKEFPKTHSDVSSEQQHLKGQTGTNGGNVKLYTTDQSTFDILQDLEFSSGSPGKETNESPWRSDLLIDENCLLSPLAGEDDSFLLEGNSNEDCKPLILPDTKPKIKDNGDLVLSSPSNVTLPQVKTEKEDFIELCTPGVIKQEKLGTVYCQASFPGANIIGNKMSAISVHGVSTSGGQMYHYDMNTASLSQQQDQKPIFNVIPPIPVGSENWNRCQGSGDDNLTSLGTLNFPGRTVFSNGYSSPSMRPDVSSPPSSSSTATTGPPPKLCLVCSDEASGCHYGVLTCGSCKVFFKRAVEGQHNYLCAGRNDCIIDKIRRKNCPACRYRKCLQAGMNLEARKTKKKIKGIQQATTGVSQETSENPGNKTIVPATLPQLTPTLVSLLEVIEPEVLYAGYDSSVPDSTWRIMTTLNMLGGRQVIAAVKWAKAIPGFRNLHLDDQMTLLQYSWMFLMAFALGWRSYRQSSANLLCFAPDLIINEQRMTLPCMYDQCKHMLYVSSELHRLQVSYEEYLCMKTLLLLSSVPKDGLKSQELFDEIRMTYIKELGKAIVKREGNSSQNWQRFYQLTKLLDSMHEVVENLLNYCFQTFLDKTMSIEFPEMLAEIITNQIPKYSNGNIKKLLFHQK

[2] = molecular target: Glucocorticoid receptor (Homo sapiens) (UniProt P04150); experiment: GR-EFC Redistribution (AID 451; calls by dose curve; also: potency is read from the fitted curve at half-maximal effect); settings: CHO-K1 GR-EFC translocation, beta-gal luminescence, 2 h
Procedure, shortened: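 CHO-K1 cells stably expressing nuclear-localized β-gal enzyme acceptor and GR fused C-terminally to the enzyme donor fragment; ligand-driven nuclear translocation restores β-gal by complementation. Compounds titrated up to 46 uM final, 2 h at 37 °C; luminescence read.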

[3] = molecular target: Mitogen-activated protein kinase 10 (Mus musculus) (UniProt Q61831); experiment: JNK3 AlphaScreen Assay (AID 530; active = well fitted curve in either direction with a large enough effect, not every such curve was filed as active;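 also: kinase came from lysate of stimulated human HepG2 cells; signal reports phosphorylation of biotinylated GST-cJun 1-79 at Ser73 with 10 µM ATP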)
Procedure, shortened: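 Phosphorylation of biotinylated GST-cJun(1-79) at Ser73 is measured by AlphaScreen proximity luminescence. Enzyme is JNK3 in HepG2 lysates activated with interleukin-1beta and tumor necrosis factor alpha; ATP is 10 uM final.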

[4] = molecular target: 3',5'-cyclic-AMP phosphodiesterase 4B (Homo sapiens) (UniProt Q07343); experiment: qHTS Assay for Inhibitors of PDE-IV (AID 607; active = well fitted activation curve with a large enough effect in the main read-out, with a control signal flat, not every such curve was filed as active)
3',5'-cyclic-AMP phosphodiesterase 4B (Homo sapiens), sequence (Q07343 whole entry, looked up): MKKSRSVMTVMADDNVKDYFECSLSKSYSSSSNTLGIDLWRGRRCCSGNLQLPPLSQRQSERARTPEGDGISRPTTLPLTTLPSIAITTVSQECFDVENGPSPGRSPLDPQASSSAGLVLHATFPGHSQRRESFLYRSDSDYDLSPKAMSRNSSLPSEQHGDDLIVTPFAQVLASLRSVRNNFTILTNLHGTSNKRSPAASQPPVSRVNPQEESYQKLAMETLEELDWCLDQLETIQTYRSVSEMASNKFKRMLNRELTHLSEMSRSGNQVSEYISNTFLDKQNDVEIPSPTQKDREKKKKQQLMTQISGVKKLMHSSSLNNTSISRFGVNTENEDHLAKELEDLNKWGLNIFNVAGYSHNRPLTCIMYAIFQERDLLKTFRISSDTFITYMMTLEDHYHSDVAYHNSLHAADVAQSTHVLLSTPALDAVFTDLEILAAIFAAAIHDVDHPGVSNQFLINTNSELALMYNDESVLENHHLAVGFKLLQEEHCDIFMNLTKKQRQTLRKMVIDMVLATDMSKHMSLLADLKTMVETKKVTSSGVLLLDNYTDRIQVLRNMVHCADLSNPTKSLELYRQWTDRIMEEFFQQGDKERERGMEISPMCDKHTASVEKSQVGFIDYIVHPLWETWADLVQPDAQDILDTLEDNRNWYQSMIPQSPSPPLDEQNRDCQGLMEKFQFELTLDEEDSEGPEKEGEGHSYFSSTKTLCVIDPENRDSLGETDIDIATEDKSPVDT
Procedure, shortened: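 Live HEK293 cells with a modified cyclic nucleotide-gated (CNG) channel report intracellular cAMP via membrane-potential dye fluorescence (ex 535/em 590 nm). Endogenous PDE-IV was targeted. Compounds were tested at up to 22.9 uM final; RO 20-1724 100 uM served as control.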

[5] = molecular target: Cytochrome P450 2D6 (Homo sapiens) (UniProt P10635); experiment: qHTS Assay for Inhibitors and Substrates of Cytochrome P450 2D6 (AID 891); also: potency is read from the fitted curve at half-maximal effect; nearly all actives have a fitted effect of over 60% in size
Cytochrome P450 2D6 (Homo sapiens), sequence (P10635 whole entry, looked up): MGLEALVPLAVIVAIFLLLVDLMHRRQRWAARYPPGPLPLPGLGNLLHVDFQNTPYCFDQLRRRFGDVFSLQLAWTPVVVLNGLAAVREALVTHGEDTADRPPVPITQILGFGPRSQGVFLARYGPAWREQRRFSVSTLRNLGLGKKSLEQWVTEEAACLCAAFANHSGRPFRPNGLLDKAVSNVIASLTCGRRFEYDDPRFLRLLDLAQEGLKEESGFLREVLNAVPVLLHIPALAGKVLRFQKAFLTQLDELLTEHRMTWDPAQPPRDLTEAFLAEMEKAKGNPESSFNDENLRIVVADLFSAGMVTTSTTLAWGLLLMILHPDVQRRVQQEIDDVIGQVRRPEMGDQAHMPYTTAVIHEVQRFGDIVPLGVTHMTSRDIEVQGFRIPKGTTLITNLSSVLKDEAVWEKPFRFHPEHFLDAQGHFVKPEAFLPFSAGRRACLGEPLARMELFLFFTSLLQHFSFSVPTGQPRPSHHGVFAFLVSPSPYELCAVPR
Procedure, shortened: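 Luminescent read-out of luciferin formed by 5 nM human CYP2D6 demethylating 30 uM Luciferin-ME EGE (Km level) over 60 min at room temperature after NADPH regeneration addition. Data normalized to full inhibition by 1.43 uM quinidine.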

[6] = molecular target: Cytochrome P450 2C19 (Homo sapiens) (UniProt P33261); experiment: qHTS Assay for Inhibitors and Substrates of Cytochrome P450 2C19 (AID 899); also: potency is read from the fitted curve at half-maximal effect; nearly all actives have a fitted effect of over 60% in size
Cytochrome P450 2C19 (Homo sapiens), sequence (P33261 whole entry, looked up): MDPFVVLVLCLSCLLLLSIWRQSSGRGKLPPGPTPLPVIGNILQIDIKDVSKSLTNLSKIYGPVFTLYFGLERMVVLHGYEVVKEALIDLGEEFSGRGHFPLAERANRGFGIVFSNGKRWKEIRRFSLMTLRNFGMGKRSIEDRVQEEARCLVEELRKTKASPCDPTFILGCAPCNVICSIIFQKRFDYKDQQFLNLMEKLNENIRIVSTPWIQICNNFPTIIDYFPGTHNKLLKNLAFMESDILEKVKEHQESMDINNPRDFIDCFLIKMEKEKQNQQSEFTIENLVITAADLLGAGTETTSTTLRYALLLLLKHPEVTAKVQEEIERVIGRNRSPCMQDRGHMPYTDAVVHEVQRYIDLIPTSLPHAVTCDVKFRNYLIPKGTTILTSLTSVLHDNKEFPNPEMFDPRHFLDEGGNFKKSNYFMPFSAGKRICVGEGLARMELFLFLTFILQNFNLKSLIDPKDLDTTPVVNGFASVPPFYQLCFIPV
Procedure, shortened: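 In 50mM KPO4, the reaction held 5nM enzyme and KM-level (10uM) Luciferin-H EGE; it ran 60 min at 37C after NADPH regeneration and a 10 min compound preincubation. Luminescence values were scaled to 57uM ketoconazole as complete inhibition.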

[7] = qHTS Assay for Lipid Storage Modulators (AID 1519; calls by dose curve); settings: Drosophila S3 cells, BODIPY lipid droplet/cell ratio, laser cytometry, cells loaded with oleic acid; for activity change, negative = inhibition: at 57.5 µM (top of the series)
Procedure, shortened: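 Cells seeded at 5,000 per well were treated with compounds over a concentration series and loaded with oleic acid (400 uM, as added). Lipid droplet fluorescence (488 nm excitation, 500-530 nm channel) was read by laser-scanning cytometry and normalized to 20 uM Triacsin C.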

[8] = molecular target: DNA dC->dU-editing enzyme APOBEC-3G (Homo sapiens) (UniProt Q9HC16); experiment: qHTS for inhibitors of Vif-A3G interactions: Validation (AID 588379)
DNA dC->dU-editing enzyme APOBEC-3G (Homo sapiens), sequence (Q9HC16 whole entry, looked up): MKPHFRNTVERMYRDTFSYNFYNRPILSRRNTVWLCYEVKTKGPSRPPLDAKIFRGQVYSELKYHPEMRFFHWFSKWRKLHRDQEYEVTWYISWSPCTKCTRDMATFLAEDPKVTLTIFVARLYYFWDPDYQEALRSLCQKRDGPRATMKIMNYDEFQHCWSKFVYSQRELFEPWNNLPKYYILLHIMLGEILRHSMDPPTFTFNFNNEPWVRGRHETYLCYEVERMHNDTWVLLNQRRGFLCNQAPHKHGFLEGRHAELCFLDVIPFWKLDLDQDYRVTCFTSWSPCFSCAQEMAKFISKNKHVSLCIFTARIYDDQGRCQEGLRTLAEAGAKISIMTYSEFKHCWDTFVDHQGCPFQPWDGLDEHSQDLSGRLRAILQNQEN
Procedure, shortened: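 Yellow fluorescence (Ex 488, Em 500-530) of Vif-coexpressing HeLa A3G-eYFP cells, scanned by Acumen cytometer, reports blocked A3G degradation. Cells plated at 700/well overnight at 37 deg C before compound addition, then a further overnight compound incubation at 37 deg C.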

[9] = system: Zika virus NS2B-NS3 protease; experiment: Primary screen GU AMC qHTS for Zika virus inhibitors (AID 1347154); also: nearly all actives have a fitted effect of over 70% in size
Procedure, shortened: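 Unlinked Zika NS2B hydrophilic domain/NS3 protease domain noncovalent complex (25 nM final) in 10 mM Tris-HCl pH 8.0, 0.01% Tween 20, with AMC peptide substrate. Fluorescence (ex 340, em 450 nm) change over 15 min, room temperature; percent inhibition fitted to 4-parameter Hill equation.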

[10] = Primary qHTS for small molecule stabilizers of the endoplasmic reticulum resident proteome: Secreted ER Calcium Modulated Protein (SERCaMP) assay (AID 1508630)
Procedure, shortened: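 The SH-SY5Y reporter protocol was run at 3 concentrations up to 38.3 uM (primary) or 11 concentrations (follow-up): 16 h compound, 100 nM thapsigargin for 4 h, then extracellular luciferase luminescence.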

[11] = molecular target: Cytochrome P450 3A4 (Homo sapiens) (UniProt P08684); experiment: qHTS Assay for Inhibitors and Substrates of Cytochrome P450 3A4 (AID 884); also: nearly all actives have a fitted effect of over 50% in size
Cytochrome P450 3A4 (Homo sapiens), sequence (P08684 whole entry, looked up): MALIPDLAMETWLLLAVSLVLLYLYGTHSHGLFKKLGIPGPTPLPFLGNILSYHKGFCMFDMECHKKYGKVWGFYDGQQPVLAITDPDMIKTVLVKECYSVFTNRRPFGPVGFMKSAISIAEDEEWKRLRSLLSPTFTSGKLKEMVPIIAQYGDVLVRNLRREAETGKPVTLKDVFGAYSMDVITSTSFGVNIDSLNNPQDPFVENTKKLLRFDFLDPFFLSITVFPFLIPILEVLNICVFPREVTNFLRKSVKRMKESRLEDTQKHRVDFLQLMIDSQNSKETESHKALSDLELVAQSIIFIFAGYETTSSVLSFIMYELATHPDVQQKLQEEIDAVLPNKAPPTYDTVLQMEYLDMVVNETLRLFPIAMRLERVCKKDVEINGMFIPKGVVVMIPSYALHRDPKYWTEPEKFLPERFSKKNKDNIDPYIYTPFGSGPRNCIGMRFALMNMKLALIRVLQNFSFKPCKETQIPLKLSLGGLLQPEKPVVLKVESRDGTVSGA
Procedure, shortened: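 Luminescent readout of luciferin produced by CYP3A4 (20 nM) dealkylation of Luciferin-PPXE, 25 uM (its KM). NADPH-driven reaction ran 60 min at RT after 10 min compound preincubation; data scaled to 57 uM ketoconazole as 100% inhibition.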

[12] = molecular target: Ubiquitin carboxyl-terminal hydrolase 1 (Homo sapiens) (UniProt O94782); experiment: Inhibitors of USP1/UAF1: Pilot qHTS (AID 504865);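 also: rhodamine fluorescence freed from ubiquitin-rhodamine substrate followed over time; top concentration of the series differs between compounds; nearly all actives have a fitted effect of over 35% in size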
Ubiquitin carboxyl-terminal hydrolase 1 (Homo sapiens), sequence (O94782 whole entry, looked up): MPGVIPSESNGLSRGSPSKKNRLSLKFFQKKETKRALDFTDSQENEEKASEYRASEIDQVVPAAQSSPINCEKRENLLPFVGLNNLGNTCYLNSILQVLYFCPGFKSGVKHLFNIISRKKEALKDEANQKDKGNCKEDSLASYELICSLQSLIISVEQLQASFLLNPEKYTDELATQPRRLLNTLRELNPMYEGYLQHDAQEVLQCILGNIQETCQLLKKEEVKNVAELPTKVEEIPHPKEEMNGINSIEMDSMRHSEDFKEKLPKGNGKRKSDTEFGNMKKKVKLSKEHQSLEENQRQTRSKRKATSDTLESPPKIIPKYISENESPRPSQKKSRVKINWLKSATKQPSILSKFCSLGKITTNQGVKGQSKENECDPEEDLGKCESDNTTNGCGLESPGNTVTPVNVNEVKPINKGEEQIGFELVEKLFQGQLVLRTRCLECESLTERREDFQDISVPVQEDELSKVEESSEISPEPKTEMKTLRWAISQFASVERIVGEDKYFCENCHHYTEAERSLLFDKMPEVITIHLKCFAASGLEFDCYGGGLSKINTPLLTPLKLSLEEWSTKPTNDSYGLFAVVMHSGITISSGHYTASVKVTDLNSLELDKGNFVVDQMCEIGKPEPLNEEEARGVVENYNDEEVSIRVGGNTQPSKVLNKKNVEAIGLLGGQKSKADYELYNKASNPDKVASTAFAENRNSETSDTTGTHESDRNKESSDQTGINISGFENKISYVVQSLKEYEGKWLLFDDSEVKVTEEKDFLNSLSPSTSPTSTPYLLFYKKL
Procedure, shortened: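 In 50mM HEPES pH 7.8 containing 0.5mM EDTA, 1mM TCEP, 0.1 mg/ml BSA and 0.01% Tween-20, 1nM USP1/UAF1 is exposed to compound for 15 min, then Ub-Rho (150nM final) is added and fluorescence is read over time.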

[13] = molecular target: Cytochrome P450 3A4 (Homo sapiens) (UniProt P08684); experiment: qHTS Assay for Activators of Cytochrome P450 3A4 (AID 885); also: nearly all actives have a fitted effect of over 65% in size
Procedure, shortened: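 Using 20nM recombinant human CYP3A4 in potassium phosphate (200mM), substrate Luciferin-PPXE at 25uM, luminescent luciferin detection followed a 60-min RT NADPH reaction; data scaled to 57 uM ketoconazole.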

[14] = measured here: cell count channel max response
[15] = measured here: lipid channel max response

SMILES	Potency [1]	Potency [2]	Potency [3]	Potency [4]	Potency [5]	Potency [6]	activity change, negative = inhibition [7]	max response [7, 14] [%]	max response [7, 15] [%]	Potency [8]	Potency [9]	Potency [10]	Potency [11]	Potency [12]	Potency [13]
CC1(C)CO[C@H](CC(=O)O)CN1	> 46 µM (inactive)	> 46 µM (inactive)	inactive	inactive	6.3 nM (active)	5.01 µM (active)	-3% (inactive)	-8.35	-12.8	inactive	inactive	inactive	–	–	–
C[C@@H](CC(=O)O)[C@@H](N)C(=O)O	> 46 µM (inactive)	> 46 µM (inactive)	inactive	inactive	–	–	-3.19% (inactive)	-10.3	-14.3	inactive	inactive	inactive	–	–	–
C=C1C(=O)O[C@@H]2[C@H]3O[C@]3(C)CC/C=C(\C)CC[C@@H]12	–	–	–	–	–	–	–	–	–	–	inactive	inactive	–	–	–
CC(=O)O[C@H](CC(=O)O)C[N+](C)(C)C	> 46 µM (inactive)	> 46 µM (inactive)	inactive	–	–	–	5.24% (inactive)	15	18.1	inactive	inactive	inactive	–	–	–
NC(N)=NCCC[C@@H](N)C(=O)O	–	–	–	–	–	–	-2.14% (inactive)	-17.8	-21.4	inactive	inactive	inactive	inactive	inactive	–
Cc1o[nH]c(=O)c1CC[C@H](N)C(=O)O	> 46 µM (inactive)	> 46 µM (inactive)	inactive	inactive	–	–	4.78% (inactive)	-7.36	-2.41	inactive	inactive	inactive	–	inactive	–
Nc1ncnc2c1ncn2[C@@H]1O[C@H](COP(=O)(O)OP(=O)(O)O)[C@@H](O)[C@H]1O	–	–	–	–	–	–	5.3% (inactive)	-2.57	2.42	inactive	inactive	inactive	inactive	inactive	–
N[C@@H](CCCP(=O)(O)O)C(=O)O	> 46 µM (inactive)	> 46 µM (inactive)	inactive	–	–	–	-1.39% (inactive)	15.6	17.3	–	inactive	inactive	–	–	–
C[C@H](CCC(=O)O)[C@H]1CC[C@H]2[C@H]3C(CC[C@]12C)[C@@]1(C)CC[C@@H](O)C[C@H]1C[C@H]3O (stereo partly specified)	–	–	–	–	–	–	-7.53% (inactive)	14.2	5.28	inactive	inactive	inactive	–	inactive	–
CC(=O)OCCNC(=O)c1cccnc1	> 46 µM (inactive)	> 46 µM (inactive)	inactive	–	–	–	8.28% (inactive)	15.6	27.8	inactive	inactive	inactive	–	inactive	inactive

Source: PubChem BioAssay (NCATS)
